# According to PubChem BioAssay:
# Active and inactive are the calls of the source. Unless noted, the rule behind the calls is not given here.
# Key:
# [1] = resazurin metabolic signal in HepG2 cells – cell-based, resazurin fluorescence, 24 h, PK04 Diversity Set, profiling panel (AID 1172); settings: HepG2 viability, higher = more signal
# [2] = budding yeast growth changes without added modifier – OD600, strain BY4716, 24 h, basal condition, primary screen (AID 1173); settings: S. cerevisiae BY4716 growth, OD600, 24 h; higher = more signal, called active from +8 up or from −8 down
# [3] = viability profiling in MM1S myeloma cells – cell-based, resazurin fluorescence, basal, 24 h, PK04 Diversity Set, profiling panel (AID 1174); settings: higher = more signal, called active from +8 up or from −8 down;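 note: MM1S multiple myeloma cell line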
# [4] = target: Dihydroorotate dehydrogenase (quinone), mitochondrial (Plasmodium falciparum (isolate 3D7)) (UniProt Q08210); assay: inhibition of P. falciparum DHODH – biochemical, C-terminal His tag, absorbance 600 nm, primary screen (AID 1175); settings: PfDHODH enzyme, DCIP absorbance 600 nm; higher = more signal, called active from +8 up or from −8 down;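 note: recombinant parasite enzyme with a five histidine tag at its C terminus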
# [5] = inhibition of PAO1 biofilm formation – strain PAO1, LB-PBS medium, absorbance 600 nm, primary screen (AID 1176); settings: P. aeruginosa PAO1 growth/biofilm, A600, 12 h; higher = more signal
# [6] = growth modulation of vineyard yeast isolate – strain RM11-1a, OD600, basal, 24 h, primary screen (AID 1177);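 note: cultures grown under basal conditions with no added stressor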; settings: S. cerevisiae RM11-1a growth, OD600, 24 h; higher = more signal, called active from +8 up or from −8 down
# [7] = growth of efflux-deficient E. coli DRC39 – strain DRC39, OD650, 24 h, E. coli filamentation inducers, primary screen (AID 1178);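 note: growth measured as culture turbidity by optical density at 650 nm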; settings: E. coli DRC39 acrAB, higher = more signal, called active from +8 up or from −8 down
# [8] = growth of efflux-deficient E. coli DRC39 – strain DRC39, OD650, 48 h, E. coli filamentation inducers, primary screen (AID 1179);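 note: screen aims at cell division blockers that make cells filament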; settings: E. coli DRC39 delta-acrAB growth, higher = more signal, called active from +8 up or from −8 down
# [9] = viability profiling in RPMI8226 myeloma cells – cell-based, resazurin fluorescence, basal, 24 h, PK04 Diversity Set, profiling panel (AID 1180); settings: higher = more signal;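 note: RPMI8826 multiple myeloma cell line at 5000 cells per well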
# [10] = target: E3 ubiquitin-protein ligase XIAP (Homo sapiens) (UniProt P98170); assay: small molecules binding XIAP protein – biophysical, small-molecule microarray, fluorescence 635 nm, primary screen (AID 1181); settings: higher = more signal;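 note: score merges 667 nm emission and signal to noise over triplicate slides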
# [11] = test system: XIP peptide (Xip251-270) binding; assay: XIP fragment 251-270 binding compounds – biochemical, small-molecule microarray, fluorescence 635/667 nm, 0.1 µg/mL protein, primary screen (AID 1182); settings: fluorescent protein binding, 635 nm, higher = more signal, called active from +8 up or from −8 down
# [12] = test system: XIP peptide (Xip251-270); assay: compounds binding XIP fragment 251-270 – biochemical, small-molecule microarray, fluorescence 635/667 nm, 0.5 µg/mL protein, primary screen (AID 1183); settings: fluorescence 635 nm, higher = more signal
# [13] = blood-stage malaria parasite viability loss – strain 3D7, DAPI fluorescence, 100 nL, primary screen (AID 1184);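 note: parasites grown inside human red blood cells in medium with human serum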; settings: P. falciparum 3D7 growth, 3 d, higher = more signal
# [14] = target: Homeobox protein Hox-A13 (Mus musculus) (UniProt Q62424); assay: disruptors of Hoxa13 oligonucleotide interaction – biochemical, fluorescence polarization, labeled oligonucleotide, primary screen (AID 1185); settings: Hoxa13:DNA binding, 15 min, higher = more signal, called active from +8 up or from −8 down
# [15] = blockers of DNA damage checkpoint Chk1 activation – imaging, HeLa, hydroxyurea, phospho-Chk1 antibody, percent positive cells, primary screen (AID 1186); settings: hydroxyurea-induced phospho-Chk1 immunofluorescence imaging, higher = more signal
# [16] = blockers of DNA damage checkpoint Chk1 activation – imaging, HeLa, hydroxyurea, phospho-Chk1 nuclear intensity, primary screen (AID 1187); settings: hydroxyurea-induced phospho-Chk1 immunofluorescence imaging, higher = more signal
# Sequence of Dihydroorotate dehydrogenase (quinone), mitochondrial (Plasmodium falciparum (isolate 3D7)) (Q08210 whole entry, looked up): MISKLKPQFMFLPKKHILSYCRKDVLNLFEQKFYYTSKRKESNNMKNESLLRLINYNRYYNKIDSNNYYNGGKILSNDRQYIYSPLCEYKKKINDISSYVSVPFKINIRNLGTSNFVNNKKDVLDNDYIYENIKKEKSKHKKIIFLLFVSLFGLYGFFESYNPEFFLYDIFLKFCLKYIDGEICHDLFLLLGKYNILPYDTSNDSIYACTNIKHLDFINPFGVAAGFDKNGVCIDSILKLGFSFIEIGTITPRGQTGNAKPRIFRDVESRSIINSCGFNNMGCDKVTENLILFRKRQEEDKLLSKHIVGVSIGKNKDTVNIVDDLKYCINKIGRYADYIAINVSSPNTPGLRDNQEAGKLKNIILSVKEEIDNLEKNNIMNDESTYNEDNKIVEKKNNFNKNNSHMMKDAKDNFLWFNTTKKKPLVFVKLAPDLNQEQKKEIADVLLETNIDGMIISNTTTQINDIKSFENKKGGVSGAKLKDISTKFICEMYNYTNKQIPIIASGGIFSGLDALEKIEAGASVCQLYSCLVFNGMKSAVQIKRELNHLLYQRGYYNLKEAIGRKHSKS
# Sequence of Homeobox protein Hox-A13 (Mus musculus) (Q62424 whole entry, looked up): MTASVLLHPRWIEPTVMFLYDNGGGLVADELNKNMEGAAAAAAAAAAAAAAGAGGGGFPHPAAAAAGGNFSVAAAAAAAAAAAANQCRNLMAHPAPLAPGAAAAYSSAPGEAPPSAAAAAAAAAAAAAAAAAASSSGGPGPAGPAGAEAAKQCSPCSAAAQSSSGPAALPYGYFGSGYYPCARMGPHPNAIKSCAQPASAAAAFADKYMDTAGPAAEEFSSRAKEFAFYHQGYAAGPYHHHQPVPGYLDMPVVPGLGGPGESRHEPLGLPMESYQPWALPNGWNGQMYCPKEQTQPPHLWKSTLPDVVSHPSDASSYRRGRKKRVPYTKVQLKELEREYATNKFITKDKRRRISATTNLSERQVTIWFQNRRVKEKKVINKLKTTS
# Sequence of E3 ubiquitin-protein ligase XIAP (Homo sapiens) (P98170 whole entry, looked up, the tested form may be a part): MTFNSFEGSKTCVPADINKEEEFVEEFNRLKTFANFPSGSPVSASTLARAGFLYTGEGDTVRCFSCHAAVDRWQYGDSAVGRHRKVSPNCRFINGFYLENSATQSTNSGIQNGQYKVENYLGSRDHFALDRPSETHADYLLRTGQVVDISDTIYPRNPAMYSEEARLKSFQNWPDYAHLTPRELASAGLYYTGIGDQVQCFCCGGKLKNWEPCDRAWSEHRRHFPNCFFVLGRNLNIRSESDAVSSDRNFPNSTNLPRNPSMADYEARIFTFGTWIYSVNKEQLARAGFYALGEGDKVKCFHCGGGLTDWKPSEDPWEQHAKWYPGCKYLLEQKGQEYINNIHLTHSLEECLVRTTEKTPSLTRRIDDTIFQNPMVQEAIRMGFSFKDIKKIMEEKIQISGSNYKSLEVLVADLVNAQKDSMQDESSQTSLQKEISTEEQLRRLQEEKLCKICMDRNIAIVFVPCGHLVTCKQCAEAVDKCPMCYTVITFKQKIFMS
SMILES,z-score [1],z-score [2],z-score [3],composite z-score [4],z-score [5],z-score [6],z-score [7],z-score [8],z-score [9],composite z-score [10],composite z-score [11],composite z-score [12],z-score [13],z-score [14],z-score [15],z-score [16]
CC(C)[C@@H](C(=O)O)n1cc(C2(O)CCCCC2)nn1,0.853,-1.45 (inactive),0.979 (inactive),-0.549 (inactive),0.313 (inactive),-0.513 (inactive),0.738 (inactive),-0.195 (inactive),0.354,0.0077,0.142 (inactive),0.297,0.564,-0.619 (inactive),-0.3 (inactive),-0.12 (inactive)
O=C1[C@H]2C=C(Br)[C@H](C[C@@H]2OCCCCCCO)[C@@]12CO2,-0.629,-1.3 (inactive),-1.43 (inactive),0.571 (inactive),0.756 (inactive),0.414 (inactive),-0.748 (inactive),-0.602 (inactive),-0.899,-0.395,-0.358 (inactive),-0.777,-0.355,-1.84 (inactive),0.73 (inactive),0.231 (inactive)
CC(C)=CCCC(C)=CC(O)C1C=CC2C(=O)N(c3ccccc3)C(=O)C2N1Nc1ccc(C(C)C)cc1 (centres undefined),-0.307,0.125 (inactive),-0.862 (inactive),0.484 (inactive),0.0616 (inactive),1.47 (inactive),-0.427 (inactive),-0.306 (inactive),-0.463,-0.0382,0.365 (inactive),0.305,-0.25,-2.82 (inactive),0.342 (inactive),0.0288 (inactive)
C=CCN(Cc1ccccc1)C(=O)C(c1cccs1)N(C(=O)/C=C\C(=O)O)c1ccc(CCOCCO)cc1 (centres undefined),-0.552,0.25 (inactive),0.222 (inactive),-1.54 (inactive),0.742 (inactive),-1.18 (inactive),0.368 (inactive),0.651 (inactive),0.424,-0.249,-0.524 (inactive),0.625,0.155,0.12 (inactive),-1.25 (inactive),-0.565 (inactive)
CC(C)CCC[C@@H](C)[C@H]1CC[C@@]2(C)C3=C(CC[C@]12C)[C@@]1(C)CC[C@H](OC(=O)c2ccc(C(F)(F)F)nc2)C(C)(C)C1CC3 (some centres undefined),0.305,-0.473 (inactive),0.175 (inactive),-1.08 (inactive),0.188 (inactive),-2.03 (inactive),0.634 (inactive),0.762 (inactive),0.605,-0.161,0.106 (inactive),-0.176,-0.145,-1.23 (inactive),-0.887 (inactive),-0.365 (inactive)
C#CCN1[C@@H](Cc2ccc(O)cc2)C(=O)O[C@H](Cc2ccccc2)[C@@H]1/C=C/C1CC1,-1.9,-2.19 (inactive),-1.08 (inactive),-0.652 (inactive),-0.353 (inactive),0.168 (inactive),0.75 (inactive),0.665 (inactive),-1.21,0.0664,-0.111 (inactive),0.0549,0.32,-5.26 (inactive),-0.473 (inactive),-0.542 (inactive)
C#CCN(C/C=C/c1ccccc1)[C@H](CO)c1ccccc1,-0.832,-16.9 (active),-1.19 (inactive),0.716 (inactive),-0.128 (inactive),-1.31 (inactive),-0.338 (inactive),-1.7 (inactive),-1.45,-0.167,-0.333 (inactive),-0.384,-0.213,-6.53 (inactive),-0.209 (inactive),-0.753 (inactive)
CO[C@H]1O[C@H](CO)[C@@H](OC(=O)Nc2ccccc2)[C@@H]2OC(=O)[C@@H](Cc3ccc4ccccc4c3)C/C=C/C[C@H](Cc3ccc4ccccc4c3)C(=O)O[C@@H]12,-1.72,-0.456 (inactive),-0.588 (inactive),-2.21 (inactive),0.509 (inactive),-0.474 (inactive),1.13 (inactive),1.09 (inactive),-1.15,1.54,1.97 (inactive),0.748,-0.492,-3.03 (inactive),-0.956 (inactive),-0.96 (inactive)
O=C(CS)NCCCCCNC(=O)[C@H]1C[C@H]2C(=O)NCC(=O)N2[C@H]1c1ccc(O)cc1,1.33,-0.208 (inactive),1.5 (inactive),-0.522 (inactive),-0.832 (inactive),-1.3 (inactive),0.268 (inactive),0.0249 (inactive),1.21,0.0621,-0.344 (inactive),0.149,0.201,-1.2 (inactive),-0.831 (inactive),-0.795 (inactive)
